Tests used:
Test in all cases: log2 ratio of Biotin-Ahx-Ub-VS probe labelling (fragment/DMSO); higher = less target engagement (more negative = stronger competition), active = hit call of the paper (q ≤ 0.05, log2 ratio ≤ -1)
Conditions in all cases: compound concentration: 200 uM; treatment time: 3 h
USP42 = biological target: T1, USP42 (UniProt Q9H9J4)
T1 sequence (whole entry): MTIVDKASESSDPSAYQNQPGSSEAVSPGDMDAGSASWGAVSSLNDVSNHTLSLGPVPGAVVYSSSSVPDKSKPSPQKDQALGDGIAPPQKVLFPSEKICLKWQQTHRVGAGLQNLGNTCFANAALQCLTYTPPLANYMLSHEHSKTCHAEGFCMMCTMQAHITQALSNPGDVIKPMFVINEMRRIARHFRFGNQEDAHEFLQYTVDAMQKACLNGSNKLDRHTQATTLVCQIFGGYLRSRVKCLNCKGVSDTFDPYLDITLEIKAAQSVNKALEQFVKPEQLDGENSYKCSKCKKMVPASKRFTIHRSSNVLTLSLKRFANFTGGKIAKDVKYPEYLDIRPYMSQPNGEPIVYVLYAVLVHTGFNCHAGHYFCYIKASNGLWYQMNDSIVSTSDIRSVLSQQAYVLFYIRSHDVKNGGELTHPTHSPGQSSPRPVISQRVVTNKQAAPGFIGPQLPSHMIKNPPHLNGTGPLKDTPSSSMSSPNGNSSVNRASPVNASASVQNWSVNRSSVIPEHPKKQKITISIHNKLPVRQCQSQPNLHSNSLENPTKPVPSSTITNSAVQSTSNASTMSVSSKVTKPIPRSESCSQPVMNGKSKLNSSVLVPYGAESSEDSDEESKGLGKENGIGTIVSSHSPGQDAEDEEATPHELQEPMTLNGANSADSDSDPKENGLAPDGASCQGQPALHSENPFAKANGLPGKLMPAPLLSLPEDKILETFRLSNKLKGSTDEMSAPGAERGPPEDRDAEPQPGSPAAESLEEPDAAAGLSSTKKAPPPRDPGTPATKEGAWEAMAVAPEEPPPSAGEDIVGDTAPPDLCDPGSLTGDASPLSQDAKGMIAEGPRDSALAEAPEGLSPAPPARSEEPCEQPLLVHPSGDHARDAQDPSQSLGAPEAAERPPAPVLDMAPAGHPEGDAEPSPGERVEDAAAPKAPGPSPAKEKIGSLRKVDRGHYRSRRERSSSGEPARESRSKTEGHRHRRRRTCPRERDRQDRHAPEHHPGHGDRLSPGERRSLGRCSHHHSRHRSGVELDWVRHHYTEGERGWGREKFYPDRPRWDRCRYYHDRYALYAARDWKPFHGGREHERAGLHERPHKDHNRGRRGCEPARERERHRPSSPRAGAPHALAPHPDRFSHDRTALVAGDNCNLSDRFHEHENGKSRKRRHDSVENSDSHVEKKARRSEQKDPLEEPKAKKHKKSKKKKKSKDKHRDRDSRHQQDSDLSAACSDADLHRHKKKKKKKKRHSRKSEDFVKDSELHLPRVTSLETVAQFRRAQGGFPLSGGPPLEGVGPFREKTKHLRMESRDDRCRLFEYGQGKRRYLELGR
Summary of the method: (§1)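 HEK293T lysate in Tris/CHAPS/IGEPAL buffer with protease inhibitors (495 µg per sample) was given fragment at 200 µM or vehicle for 3 h, in triplicate. It then received Biotin-Ahx-Ub-VS at 0.5 µM final for 1 h. Labelled DUBs were NeutrAvidin-enriched, digested with LysC and trypsin, and run by diaPASEF LC-MS/MS. Values are average log2 fragment/vehicle ratios by unpaired t-test on global-median-normalised Spectronaut quantities of proteins with ≥2 unique peptides.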

USP46 = USP46 (UniProt P62068)
Summary of the method: as §1

USP47 = biological target: T2, USP47 (UniProt Q96K76)
T2 sequence (whole entry): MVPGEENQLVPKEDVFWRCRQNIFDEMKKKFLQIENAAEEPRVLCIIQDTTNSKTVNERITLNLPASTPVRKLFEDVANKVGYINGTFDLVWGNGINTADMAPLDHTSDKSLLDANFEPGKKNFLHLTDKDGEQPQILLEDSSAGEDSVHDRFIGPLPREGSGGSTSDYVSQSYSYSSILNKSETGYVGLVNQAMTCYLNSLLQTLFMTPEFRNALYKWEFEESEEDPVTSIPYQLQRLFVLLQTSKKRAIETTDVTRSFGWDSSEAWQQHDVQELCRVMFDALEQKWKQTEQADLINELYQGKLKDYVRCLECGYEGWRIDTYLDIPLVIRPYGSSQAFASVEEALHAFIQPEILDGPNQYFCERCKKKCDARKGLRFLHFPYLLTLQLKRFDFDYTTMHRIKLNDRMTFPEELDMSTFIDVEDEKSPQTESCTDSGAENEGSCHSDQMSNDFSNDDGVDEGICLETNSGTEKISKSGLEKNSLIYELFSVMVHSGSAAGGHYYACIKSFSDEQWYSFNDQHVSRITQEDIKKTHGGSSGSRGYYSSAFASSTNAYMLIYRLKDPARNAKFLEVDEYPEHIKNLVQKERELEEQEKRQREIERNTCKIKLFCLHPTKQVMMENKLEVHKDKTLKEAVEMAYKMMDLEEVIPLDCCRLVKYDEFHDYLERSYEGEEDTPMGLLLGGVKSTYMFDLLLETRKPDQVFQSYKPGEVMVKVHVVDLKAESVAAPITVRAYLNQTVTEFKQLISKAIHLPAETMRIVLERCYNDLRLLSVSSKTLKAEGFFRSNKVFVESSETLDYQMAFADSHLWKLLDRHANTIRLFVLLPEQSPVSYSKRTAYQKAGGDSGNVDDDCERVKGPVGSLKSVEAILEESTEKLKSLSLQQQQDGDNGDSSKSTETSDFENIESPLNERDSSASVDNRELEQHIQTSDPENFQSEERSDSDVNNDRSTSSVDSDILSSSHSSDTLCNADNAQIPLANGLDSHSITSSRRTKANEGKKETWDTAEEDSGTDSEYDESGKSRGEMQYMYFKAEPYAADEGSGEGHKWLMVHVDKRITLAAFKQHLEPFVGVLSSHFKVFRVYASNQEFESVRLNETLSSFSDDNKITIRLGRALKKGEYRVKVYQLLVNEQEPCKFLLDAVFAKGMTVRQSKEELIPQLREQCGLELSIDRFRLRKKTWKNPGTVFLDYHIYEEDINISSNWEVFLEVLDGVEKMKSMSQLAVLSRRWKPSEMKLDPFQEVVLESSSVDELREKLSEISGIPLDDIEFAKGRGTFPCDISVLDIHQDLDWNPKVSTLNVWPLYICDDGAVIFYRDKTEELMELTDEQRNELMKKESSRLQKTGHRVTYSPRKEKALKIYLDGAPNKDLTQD
Summary of the method: as §1

USP48 = biological target: T3, USP48 (UniProt Q86UV5)
T3 sequence (whole entry): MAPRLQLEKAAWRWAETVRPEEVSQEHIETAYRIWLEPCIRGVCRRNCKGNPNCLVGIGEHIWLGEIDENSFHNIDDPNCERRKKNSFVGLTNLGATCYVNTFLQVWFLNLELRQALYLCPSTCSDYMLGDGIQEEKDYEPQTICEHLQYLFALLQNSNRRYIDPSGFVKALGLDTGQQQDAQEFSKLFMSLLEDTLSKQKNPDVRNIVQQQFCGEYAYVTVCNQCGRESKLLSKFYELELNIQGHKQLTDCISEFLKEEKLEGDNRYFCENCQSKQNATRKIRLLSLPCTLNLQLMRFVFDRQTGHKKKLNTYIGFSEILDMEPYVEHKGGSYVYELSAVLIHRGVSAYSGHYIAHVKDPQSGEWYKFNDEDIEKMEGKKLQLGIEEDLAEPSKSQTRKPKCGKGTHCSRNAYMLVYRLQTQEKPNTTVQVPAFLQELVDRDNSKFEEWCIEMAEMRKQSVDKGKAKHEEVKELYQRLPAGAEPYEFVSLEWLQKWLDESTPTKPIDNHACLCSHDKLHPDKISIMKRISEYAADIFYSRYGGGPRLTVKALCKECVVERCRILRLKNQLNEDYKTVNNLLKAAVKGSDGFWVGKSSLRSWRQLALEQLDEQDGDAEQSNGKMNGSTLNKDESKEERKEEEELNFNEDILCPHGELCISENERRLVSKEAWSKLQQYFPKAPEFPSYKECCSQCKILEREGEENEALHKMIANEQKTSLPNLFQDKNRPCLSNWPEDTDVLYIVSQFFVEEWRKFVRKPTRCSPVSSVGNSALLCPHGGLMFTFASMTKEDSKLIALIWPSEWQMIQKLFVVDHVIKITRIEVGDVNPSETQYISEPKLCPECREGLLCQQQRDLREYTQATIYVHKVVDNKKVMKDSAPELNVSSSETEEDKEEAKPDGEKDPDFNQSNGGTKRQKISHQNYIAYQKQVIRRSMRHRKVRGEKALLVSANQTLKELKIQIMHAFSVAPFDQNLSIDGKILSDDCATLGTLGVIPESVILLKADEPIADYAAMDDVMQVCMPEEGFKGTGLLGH
Summary of the method: as §1

USP5 = biological target: T4, USP5 (UniProt P45974)
T4 sequence (whole entry): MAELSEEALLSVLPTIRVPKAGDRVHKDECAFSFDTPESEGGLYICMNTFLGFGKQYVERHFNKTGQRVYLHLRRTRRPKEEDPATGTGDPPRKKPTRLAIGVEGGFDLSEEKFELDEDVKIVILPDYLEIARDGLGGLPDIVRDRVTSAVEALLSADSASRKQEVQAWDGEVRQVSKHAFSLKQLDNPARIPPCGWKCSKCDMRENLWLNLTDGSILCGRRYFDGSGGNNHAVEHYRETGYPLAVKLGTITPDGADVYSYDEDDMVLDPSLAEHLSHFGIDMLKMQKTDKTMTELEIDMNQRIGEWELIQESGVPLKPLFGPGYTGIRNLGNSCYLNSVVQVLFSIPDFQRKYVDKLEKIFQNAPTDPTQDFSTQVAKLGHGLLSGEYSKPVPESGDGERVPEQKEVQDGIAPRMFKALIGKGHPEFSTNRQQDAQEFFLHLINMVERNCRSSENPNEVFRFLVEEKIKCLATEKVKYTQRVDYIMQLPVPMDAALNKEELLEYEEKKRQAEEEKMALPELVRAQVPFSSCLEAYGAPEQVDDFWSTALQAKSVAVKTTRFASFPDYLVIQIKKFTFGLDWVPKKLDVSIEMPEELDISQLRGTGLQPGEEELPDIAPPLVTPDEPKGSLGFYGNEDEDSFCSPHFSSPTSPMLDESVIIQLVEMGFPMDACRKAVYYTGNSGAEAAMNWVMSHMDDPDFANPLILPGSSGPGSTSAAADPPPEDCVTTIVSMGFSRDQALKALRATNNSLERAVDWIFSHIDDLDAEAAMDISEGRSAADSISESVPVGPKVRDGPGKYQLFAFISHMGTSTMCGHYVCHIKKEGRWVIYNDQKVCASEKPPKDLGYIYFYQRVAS
Summary of the method: as §1

USP54 = USP54 (UniProt Q70EL1)
Summary of the method: as §1

USP7 = USP7 (UniProt Q93009)
Summary of the method: as §1

USP8 = biological target: T5, USP8 (UniProt P40818)
T5 sequence (whole entry): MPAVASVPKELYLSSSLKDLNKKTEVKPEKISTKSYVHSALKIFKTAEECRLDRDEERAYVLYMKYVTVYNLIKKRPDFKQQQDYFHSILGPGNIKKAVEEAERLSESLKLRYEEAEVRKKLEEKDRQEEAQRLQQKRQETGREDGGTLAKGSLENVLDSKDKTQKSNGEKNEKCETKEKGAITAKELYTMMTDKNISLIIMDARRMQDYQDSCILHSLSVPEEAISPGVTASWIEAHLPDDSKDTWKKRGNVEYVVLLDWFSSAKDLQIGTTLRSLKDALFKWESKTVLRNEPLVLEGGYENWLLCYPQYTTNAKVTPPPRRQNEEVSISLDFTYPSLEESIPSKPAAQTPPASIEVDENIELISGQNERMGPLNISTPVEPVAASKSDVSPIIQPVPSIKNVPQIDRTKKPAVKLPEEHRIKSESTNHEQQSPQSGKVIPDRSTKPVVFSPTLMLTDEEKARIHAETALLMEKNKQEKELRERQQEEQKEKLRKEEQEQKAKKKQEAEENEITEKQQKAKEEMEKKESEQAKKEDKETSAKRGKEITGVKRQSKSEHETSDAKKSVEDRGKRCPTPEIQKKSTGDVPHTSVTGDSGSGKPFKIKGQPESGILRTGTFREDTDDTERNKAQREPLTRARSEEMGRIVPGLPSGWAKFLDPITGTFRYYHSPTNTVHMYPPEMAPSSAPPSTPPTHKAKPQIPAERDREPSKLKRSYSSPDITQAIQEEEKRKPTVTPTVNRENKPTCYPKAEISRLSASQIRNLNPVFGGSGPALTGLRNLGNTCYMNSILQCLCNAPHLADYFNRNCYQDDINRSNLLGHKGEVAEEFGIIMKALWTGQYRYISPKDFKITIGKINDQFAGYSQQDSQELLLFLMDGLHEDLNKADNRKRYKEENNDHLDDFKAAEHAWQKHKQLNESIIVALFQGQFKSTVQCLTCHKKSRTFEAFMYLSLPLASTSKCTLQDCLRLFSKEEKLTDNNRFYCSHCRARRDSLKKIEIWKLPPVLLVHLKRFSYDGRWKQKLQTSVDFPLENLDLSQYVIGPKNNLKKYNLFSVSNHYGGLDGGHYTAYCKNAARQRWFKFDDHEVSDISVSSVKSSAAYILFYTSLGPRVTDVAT
Summary of the method: as §1

Measured: log2 ratio of Biotin-Ahx-Ub-VS probe labelling

USP7, sequence (Q93009 whole entry, looked up): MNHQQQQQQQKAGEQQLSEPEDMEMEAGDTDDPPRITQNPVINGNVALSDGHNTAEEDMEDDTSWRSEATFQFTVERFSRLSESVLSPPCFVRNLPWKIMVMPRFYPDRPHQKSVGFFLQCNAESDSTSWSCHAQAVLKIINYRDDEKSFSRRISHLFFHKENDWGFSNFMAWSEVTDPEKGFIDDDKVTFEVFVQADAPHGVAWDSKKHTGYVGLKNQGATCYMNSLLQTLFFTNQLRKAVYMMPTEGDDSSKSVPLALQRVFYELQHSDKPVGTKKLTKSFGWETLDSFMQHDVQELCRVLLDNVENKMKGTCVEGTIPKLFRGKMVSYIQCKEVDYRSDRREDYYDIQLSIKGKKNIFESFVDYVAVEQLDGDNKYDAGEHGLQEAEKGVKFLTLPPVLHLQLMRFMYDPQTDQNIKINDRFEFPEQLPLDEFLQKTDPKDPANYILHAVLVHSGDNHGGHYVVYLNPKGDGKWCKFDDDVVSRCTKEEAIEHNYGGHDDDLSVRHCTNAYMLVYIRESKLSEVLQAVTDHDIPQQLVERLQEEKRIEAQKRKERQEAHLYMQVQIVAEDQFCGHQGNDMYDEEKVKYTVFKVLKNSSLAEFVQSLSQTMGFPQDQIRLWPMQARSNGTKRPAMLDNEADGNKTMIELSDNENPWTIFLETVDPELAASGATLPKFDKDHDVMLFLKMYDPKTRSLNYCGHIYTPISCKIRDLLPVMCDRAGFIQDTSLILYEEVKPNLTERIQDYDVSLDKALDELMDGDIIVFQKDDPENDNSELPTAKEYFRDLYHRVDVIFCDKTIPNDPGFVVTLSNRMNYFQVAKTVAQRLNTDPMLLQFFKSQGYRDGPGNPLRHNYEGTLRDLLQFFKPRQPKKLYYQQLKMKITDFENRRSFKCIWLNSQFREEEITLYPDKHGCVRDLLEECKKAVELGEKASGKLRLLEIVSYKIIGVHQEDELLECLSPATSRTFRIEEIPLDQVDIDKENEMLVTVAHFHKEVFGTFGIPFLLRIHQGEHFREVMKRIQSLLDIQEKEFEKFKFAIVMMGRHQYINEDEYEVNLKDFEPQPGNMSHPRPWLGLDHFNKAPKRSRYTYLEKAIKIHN
USP54, sequence (Q70EL1 whole entry): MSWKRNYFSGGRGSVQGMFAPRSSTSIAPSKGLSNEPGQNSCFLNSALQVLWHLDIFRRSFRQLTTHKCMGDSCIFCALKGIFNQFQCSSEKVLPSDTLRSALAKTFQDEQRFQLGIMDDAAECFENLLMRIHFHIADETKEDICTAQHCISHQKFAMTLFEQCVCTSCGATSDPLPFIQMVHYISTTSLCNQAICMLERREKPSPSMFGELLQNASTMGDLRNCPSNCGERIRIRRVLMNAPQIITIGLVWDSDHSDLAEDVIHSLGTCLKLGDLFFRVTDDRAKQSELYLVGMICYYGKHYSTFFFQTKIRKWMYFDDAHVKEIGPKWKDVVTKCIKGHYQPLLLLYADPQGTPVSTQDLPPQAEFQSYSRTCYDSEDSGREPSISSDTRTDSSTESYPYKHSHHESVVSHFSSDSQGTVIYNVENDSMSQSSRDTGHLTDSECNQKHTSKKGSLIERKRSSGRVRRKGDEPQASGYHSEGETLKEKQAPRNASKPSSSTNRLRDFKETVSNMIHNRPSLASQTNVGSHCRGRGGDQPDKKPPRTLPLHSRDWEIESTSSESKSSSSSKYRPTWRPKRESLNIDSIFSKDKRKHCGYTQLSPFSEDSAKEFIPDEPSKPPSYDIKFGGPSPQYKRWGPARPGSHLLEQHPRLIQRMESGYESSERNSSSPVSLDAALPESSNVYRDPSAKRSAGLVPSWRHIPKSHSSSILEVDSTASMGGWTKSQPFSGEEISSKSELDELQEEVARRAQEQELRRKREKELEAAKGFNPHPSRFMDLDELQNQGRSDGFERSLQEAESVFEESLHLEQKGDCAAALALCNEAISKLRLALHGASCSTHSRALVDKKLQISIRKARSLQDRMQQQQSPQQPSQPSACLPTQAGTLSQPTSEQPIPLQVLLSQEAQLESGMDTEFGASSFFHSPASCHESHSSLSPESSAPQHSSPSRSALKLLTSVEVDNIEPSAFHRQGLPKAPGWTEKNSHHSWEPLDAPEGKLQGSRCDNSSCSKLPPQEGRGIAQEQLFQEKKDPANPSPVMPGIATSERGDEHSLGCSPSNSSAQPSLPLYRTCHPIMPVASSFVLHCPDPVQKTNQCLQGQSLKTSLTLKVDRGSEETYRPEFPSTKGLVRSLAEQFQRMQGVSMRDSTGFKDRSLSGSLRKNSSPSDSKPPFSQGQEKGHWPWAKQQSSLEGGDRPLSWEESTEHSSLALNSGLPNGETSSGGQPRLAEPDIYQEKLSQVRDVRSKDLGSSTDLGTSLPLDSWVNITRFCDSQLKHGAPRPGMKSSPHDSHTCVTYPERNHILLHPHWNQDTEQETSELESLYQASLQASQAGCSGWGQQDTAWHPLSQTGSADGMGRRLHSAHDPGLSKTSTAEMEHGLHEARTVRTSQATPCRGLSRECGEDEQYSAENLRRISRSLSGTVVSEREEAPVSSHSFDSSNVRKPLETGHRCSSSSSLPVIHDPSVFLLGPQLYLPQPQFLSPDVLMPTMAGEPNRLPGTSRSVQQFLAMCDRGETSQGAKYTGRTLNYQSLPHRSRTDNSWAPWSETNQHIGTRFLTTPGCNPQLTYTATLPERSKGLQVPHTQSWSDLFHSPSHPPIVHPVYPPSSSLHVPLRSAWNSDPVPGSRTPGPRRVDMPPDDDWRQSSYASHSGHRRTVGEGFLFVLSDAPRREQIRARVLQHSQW
USP46, sequence (P62068 whole entry): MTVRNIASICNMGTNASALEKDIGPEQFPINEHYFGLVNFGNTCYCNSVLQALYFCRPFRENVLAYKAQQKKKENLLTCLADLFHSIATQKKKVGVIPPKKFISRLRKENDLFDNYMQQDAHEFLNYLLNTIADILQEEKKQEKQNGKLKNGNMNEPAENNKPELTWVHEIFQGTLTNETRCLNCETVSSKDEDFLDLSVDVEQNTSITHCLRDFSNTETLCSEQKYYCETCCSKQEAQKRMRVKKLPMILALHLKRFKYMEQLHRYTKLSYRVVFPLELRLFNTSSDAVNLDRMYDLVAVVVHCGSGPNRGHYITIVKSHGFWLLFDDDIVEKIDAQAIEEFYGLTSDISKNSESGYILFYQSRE

O=C(CCl)NCCc1ccc2c(c1)OCCO2
inactive: USP42 0.217 | USP46 0.147 | USP47 0.109 | USP48 -0.413 | USP5 -0.336 | USP54 0.647 | USP7 -0.433 | USP8 0.0104
